Active and inactive are the calls of the source. Unless noted, the rule behind the calls is not given here.

Assay [1] has as its target T1, Hexokinase-4 (Homo sapiens) + Glucokinase regulatory protein (Homo sapiens) (UniProt P35557+Q14397). The experiment in a line: qHTS assay for inhibitors of recombinant human GCK-GKRP interaction: Diaphorase-coupled assay (AID 743205; active = well fitted curve in the direction sought with a large enough effect). The conditions noted are these: G6PDH/diaphorase resorufin fluorescence; series mostly up to 57.5 µM. The essentials:
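Compounds pre-incubated 20 min with substrate, then 10 nM GST-GCK with 10 nM FLAG-GKRP added. GCK activity coupled via G6PDH and diaphorase to resorufin (5 mM glucose, 0.4 mM ATP, 0.15 mM NADP+, pH 7.6), read kinetically over 30 minutes at Ex 525/Em 590 nm.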
For orientation: Quantitative high-throughput screening tests each substance at several concentrations.

In assay [2] the target is T1, Hexokinase-4 (Homo sapiens) + Glucokinase regulatory protein (Homo sapiens). The experiment in a line: qHTS assay for inhibitors of recombinant human GCK-GKRP interaction: ADP-Glo assay (AID 743206; active = well fitted curve in the direction sought with a large enough effect;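 note: plate controls were DMSO plus enzyme for no effect and no enzyme for full effect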). The settings on record: ADP-Glo luminescence, 60 min, 0% = vehicle-only wells with enzyme present; series mostly up to 76.9 µM. A digest of the protocol:
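GST-GCK and FLAG-GKRP (15 nM each in the dispensed mix, with 2 uM S6P) react with 0.4 mM ATP and 5 mM glucose (final) in Hepes pH 7.6 for 60 min at room temperature. ADP is measured by ADP-Glo luminescence.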

Assay [3] has the same target. The experiment in a line: qHTS assay for inhibitors of recombinant human GCK-GKRP interaction: HTRF assay (AID 743207; active = well fitted curve in the direction sought with a large enough effect;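 note: 0% = DMSO with GCK present and -100% = DMSO wells lacking GCK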). The conditions noted are these: recombinant GCK-GKRP HTRF binding, 60 min, with sorbitol-6-phosphate; series mostly up to 57.5 µM. A digest of the protocol:
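HTRF binding of 5 nM GST-GCK and 5 nM FLAG-GKRP with 2 uM S6P in pH 7.1 Hepes buffer (MgCl2, KCl, DTT, Tween 20, BSA). Anti-FLAG XL665 and anti-GST donor added, 60 min at room temperature; 665/615 nm read, normalized to with- and without-GCK controls.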

Assay [4] is described as follows: qHTS profiling of the MIPE4 collection as inhibitors of Plasmodium falciparum (3D7) proliferation (AID 743344).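 Note: scaled between DMSO vehicle wells and 0.29 µM artemisinin as full inhibition.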 The settings on record: P. falciparum 3D7 in erythrocytes, SYBR Green DNA fluorescence, 72 h; at 28.5 µM (top of the series). A digest of the protocol: (§1)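 Erythrocytes infected with P. falciparum (0.3% parasitemia, 2.5% hematocrit) incubated with compounds 72 h at 37 C, 5% CO2. Lysis with saponin/Triton buffer containing SYBR Green I, overnight at room temperature in the dark; DNA fluorescence (485/535 nm) normalised to 0.29 uM artemisinin and DMSO.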

Assay [5] can be described thus: qHTS profiling of the MIPE4 collection as inhibitors of Plasmodium falciparum (DD2) proliferation (AID 743345). The settings on record: P. falciparum Dd2 in erythrocytes, SYBR Green DNA, 72 h; at 28.5 µM (top of the series). A digest of the protocol: as §1
Assay [6] can be described thus: qHTS profiling of the MIPE4 collection as inhibitors of Plasmodium falciparum (DD2) proliferation (Rep 2) (AID 743346). The conditions noted are these: P. falciparum Dd2 in erythrocytes, SYBR Green DNA, 72 h; at 28.5 µM (top of the series). A digest of the protocol:
as §1

The nature of assay [7]: qHTS profiling of the MIPE4 collection as inhibitors of Plasmodium falciparum (HB3) proliferation (AID 743347).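 Note: plate controls were DMSO vehicle wells for no effect and artemisinin wells for full effect.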 The settings on record: P. falciparum HB3 in erythrocytes, SYBR Green DNA, 72 h; at 28.5 µM (top of the series). The source says: Plasmodium falciparum is a virulent malarial parasite that kills 1-2 million people worldwide each year. Transmitted by mosquitoes, the sporozoite form of the parasite enters the blood stream to infect hepatocytes, where they become merozoites that infect red blood cells (erythrocytes). Within erythrocytes, merozoites begin a […] cycle of growth and division, after which the parasite is released to infect new red blood cells. Gametocytes, which form within erythrocytes as well, circulate in the bloodstream and are ingested by the mosquito, thereby completing the life cycle. To profile malarial isolates for differential chemical responses and to identify inhibitors of malarial growth, an assay that measures P. falciparum growth and replication within erythrocytes was employed. […] Because mature erythrocytes lack DNA, only Plasmodium-derived DNA is detected.
The SYBR Green viability assay was adapted from a method described previously (Plouffe et al., 2008). […] The following morning, fluorescence intensity at 485(14) nm excitation and 535(25) nm emission wavelengths was measured on an EnVision (Perkin Elmer) plate reader. Plate reads were normalized relative to the control inhibitor (0.29 uM artemisinin) and vehicle (DMSO) wells present on each plate and then corrected by an algorithm using vehicle-only control plates at the beginning and end of the compound plate stack.

T1 sequence (P35557 whole entry, looked up): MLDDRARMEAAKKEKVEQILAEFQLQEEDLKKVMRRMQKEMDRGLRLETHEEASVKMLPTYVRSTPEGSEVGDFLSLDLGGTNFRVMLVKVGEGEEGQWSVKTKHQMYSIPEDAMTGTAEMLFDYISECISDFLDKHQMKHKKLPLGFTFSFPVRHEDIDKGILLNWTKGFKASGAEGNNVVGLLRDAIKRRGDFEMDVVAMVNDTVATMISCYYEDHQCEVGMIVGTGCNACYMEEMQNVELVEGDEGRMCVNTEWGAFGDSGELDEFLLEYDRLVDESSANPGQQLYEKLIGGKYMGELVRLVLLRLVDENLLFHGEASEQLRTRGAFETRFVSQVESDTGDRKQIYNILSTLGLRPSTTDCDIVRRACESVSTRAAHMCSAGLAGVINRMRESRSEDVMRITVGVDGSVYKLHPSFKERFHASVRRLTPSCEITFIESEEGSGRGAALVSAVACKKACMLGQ
T1 sequence (Q14397 whole entry, looked up): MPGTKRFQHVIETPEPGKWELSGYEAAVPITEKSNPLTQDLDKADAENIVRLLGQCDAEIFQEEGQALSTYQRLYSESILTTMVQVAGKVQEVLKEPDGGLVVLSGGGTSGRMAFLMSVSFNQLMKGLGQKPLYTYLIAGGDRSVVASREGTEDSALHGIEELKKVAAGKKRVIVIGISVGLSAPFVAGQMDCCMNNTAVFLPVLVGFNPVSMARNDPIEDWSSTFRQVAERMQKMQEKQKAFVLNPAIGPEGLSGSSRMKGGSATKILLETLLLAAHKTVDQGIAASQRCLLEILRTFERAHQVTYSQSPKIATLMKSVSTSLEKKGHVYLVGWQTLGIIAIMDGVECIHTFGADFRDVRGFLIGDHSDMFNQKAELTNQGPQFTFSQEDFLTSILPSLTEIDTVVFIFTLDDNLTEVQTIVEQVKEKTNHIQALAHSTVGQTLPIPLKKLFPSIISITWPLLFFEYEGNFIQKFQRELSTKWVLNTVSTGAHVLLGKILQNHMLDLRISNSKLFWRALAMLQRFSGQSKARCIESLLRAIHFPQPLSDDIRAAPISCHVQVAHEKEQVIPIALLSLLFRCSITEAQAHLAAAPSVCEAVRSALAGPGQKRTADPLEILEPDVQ

Regarding `NCCCC(=O)O`, the result in assay [1], in assay [2] and in assay [3] was inactive.
For `CN[C@H]1CC[C@@H](c2ccc(Cl)c(Cl)c2)c2ccccc21`, the result in assay [1], in assay [2] and in assay [3] was inactive.
With `CC(=O)NC[C@H]1CN(c2ccc(N3CCSCC3)c(F)c2)C(=O)O1`, the parasite growth, % of DMSO control in assay [4] came out at 91.5%. The parasite growth remaining, % of DMSO control (lower = more inhibition) in assay [5] was 103%. Also, in assay [6], the parasite growth, % of control (lower = inhibition) is 186%. In assay [7], this compound gave a growth, % of control of 110%.
Taken in the same sequence, the figures for `N[C@@H](C(=O)N[C@H]1C(=O)N2C(C(=O)O)=C(Cl)CC[C@H]12)c1ccccc1` were 101%, 100%, 78.4% and 104%.

For the origin of these results see PubChem BioAssay (NCATS).
